PTPN22 inh 2 = inhibitors of human LYP (PTPN22) phosphatase | 96,000 tested, 0.21% active | inhibition, % at 2 µM | AID 640 | Q9Y2R2 | recombinant LYP catalytic domain, DiFMUP fluorescence;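 active = inhibition at 2 µM at or above a set limit, the screen mean plus 3 SD, cut at about 24% in these data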;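 note: 0% = DMSO with enzyme and 100% = enzyme fully blocked by orthovanadate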
Target sequence (Q9Y2R2 whole entry, looked up, the tested form may be a part): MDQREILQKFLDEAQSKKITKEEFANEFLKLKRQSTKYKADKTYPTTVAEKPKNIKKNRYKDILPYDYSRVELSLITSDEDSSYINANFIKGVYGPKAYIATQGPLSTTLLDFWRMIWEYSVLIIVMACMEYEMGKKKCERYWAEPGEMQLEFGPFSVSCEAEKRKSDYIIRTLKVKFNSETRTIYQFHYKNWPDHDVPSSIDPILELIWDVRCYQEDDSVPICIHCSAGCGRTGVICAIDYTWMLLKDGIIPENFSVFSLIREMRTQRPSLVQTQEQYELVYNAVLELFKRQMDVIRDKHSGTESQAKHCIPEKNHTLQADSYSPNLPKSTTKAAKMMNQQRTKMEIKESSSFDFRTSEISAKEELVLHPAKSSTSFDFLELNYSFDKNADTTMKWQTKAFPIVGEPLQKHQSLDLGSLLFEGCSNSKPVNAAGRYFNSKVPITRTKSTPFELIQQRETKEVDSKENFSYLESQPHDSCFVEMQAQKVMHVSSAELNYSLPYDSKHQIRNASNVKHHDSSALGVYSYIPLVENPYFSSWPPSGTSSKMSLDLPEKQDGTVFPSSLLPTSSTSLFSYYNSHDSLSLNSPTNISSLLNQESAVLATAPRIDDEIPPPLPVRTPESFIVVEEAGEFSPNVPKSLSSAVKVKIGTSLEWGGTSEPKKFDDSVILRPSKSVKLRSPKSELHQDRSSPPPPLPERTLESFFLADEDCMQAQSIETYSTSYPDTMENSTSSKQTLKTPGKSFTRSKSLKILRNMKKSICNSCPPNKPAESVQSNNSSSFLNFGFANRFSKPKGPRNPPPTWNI
NFkB transloc pot = enhances IL-1B driven NFkB nuclear translocation. HUVEC IL-1B NFkB p65 nuclear translocation imaging. activation, % at 2 µM. 94,000 tested, 0.3% active. AID 819;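 active = activation above 40%, about the mean plus 3 SD, also judged a hit on visual image review; inconclusive = activation above 40% but not a hit on visual review; inactive = activation not above 40% and no visual hit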;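 note: percent activation is computed from the nuclear over cytoplasmic p65 intensity ratio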
LYP act = increases human PTPN22 phosphatase activity | recombinant LYP, DiFMUP fluorescence; 0 = plate median, 100 = signal doubled | activation, % at 2 µM | 96,000 tested, 0.11% active | AID 697;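 active = activation at 2 µM above a set limit, the mean plus 5 SD, cut at about 37% in these data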
HUVEC tox IL1B = toxic to HUVEC cells under IL-1B stimulation; cell count reduction, % at 2 µM; 94,000 tested, 0.41% active; HUVEC cell count loss, Hoechst imaging, IL-1B stimulated;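 active = cell count reduction more than 3 SD above the screen-wide mean, cut at about 70% in these data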;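 note: normalized per plate to untreated control cells as the no-loss baseline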
IL1B NFkB inh = blocks IL-1B driven NFkB nuclear translocation in HUVEC cells; inhibition, % at 2 µM; HUVEC IL-1B NFkB p65 nuclear translocation imaging; 94,000 tested, 0.43% active; AID 796;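 active = inhibition above about 30% together with a positive call from visual inspection of the well image, limit read from the data; inconclusive = inhibition above a set limit but visual check negative; inactive = inhibition not above a set limit, visual check negative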;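 note: nuclear over cytoplasmic p65 intensity ratio measured by imaging; 0% = IL-1B stimulated DMSO wells and 100% = unstimulated DMSO wells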
An asterisk follows results filed as active; ? = inconclusive. Most compounds without a hit are left out; they make up all but 1.3% or so of the library.

SMILES	PTPN22 inh 2	NFkB transloc pot	LYP act	HUVEC tox IL1B	IL1B NFkB inh
Nc1cc(OC(=O)c2cccs2)nn1S(=O)(=O)c1ccccc1	-3.5	17.3	1.1	1.8	-17.3
Cc1ccc(N(C(=O)C2CCCC2)C2C=CS(=O)(=O)C2)cc1C (stereo unspecified)	4.2	44.1*	-1.4	-20.5	-44.1
CNC(=O)c1sc(-c2ccccc2)nc1C	-3.1	19.2	3.8	-12.6	-19.2
COC(=O)CCS(=O)(=O)c1ccc(Cl)c(Cl)c1	3.6	15.1	-4.3	94.8*	-15.1
COC(=O)CN1C(=O)CSc2ncccc21	-0.4	52.0*	-1.2	-13.2	-48.9
CCCCc1nc(NCC2CCCO2)c(C#N)c2c1COC(C)(C)C2 (stereo unspecified)	-2.1	-11.5	-2.1	83.8*	11.5
COC(=O)[C@H](C)NC(=O)NC1CCN(Cc2ccccc2)CC1	-1.1	0.9	1.7	82.9*	-0.9
O=C(CSc1nnc(-c2ccccc2)n1Cc1ccco1)NCc1ccc2c(c1)OCO2	5.4	59.1*	-3.4	7.9	-59.1
CCOC(=O)C1CCCN(Cc2cc(Br)c(OC)cc2OC)C1 (stereo unspecified)	5.9	-98.5	-3.6	84.5*	98.5*
CCN(CC)c1ccc(-c2nn3c(-c4ccccc4OC)nnc3s2)cc1	-0.1	-28.9	-1.3	71.0*	28.9
COc1ccc(CCNC(=O)CCC2COc3ccccc3O2)cc1OC (stereo unspecified)	-0.2	7.5	2.9	-1.0	-7.5
CCOc1ccc(N2CC(C(=O)OCC(=O)NCc3ccccc3)CC2=O)cc1 (stereo unspecified)	-2.8	-5.5	5.4	-36.9	5.5
CCCCCOC(=O)Nc1nnc(CCCCC)s1	4.5	-22.7	-3.7	90.2*	22.7
O=C(Nc1ccccc1)N1CCOCC1	2.6	-12.7	-0.1	-14.9	12.7
COc1ccccc1-c1nnc(SCC(=O)c2ccc(C3CCCCC3)cc2)n1Cc1ccco1	17.1	12.6	-14.2	-6.6	-12.6
CCc1ccc(CN2CCN(C(=O)c3cccc(OC)c3OC)CC2)cc1	-4.1	-8.3	4.5	-22.5	8.3
O=C(NCCCN1CCN(c2cccc(Cl)c2)CC1)c1cccc(N2CCCC2=O)c1	1.1	45.8*	3.4	-18.6	-45.8
Fc1ccccc1CSc1nnc(-c2ccccc2)o1	3.5	13.5	-6.2	91.6*	-13.5
Cc1ccc(-n2nnnc2-c2cnoc2-c2cccc(F)c2)cc1	-21.1	22.4	16.1	-52.7	-22.4
CC(=O)c1cccc(NC(=O)C(OC(=O)/C=C/c2ccc3c(c2)OCO3)c2ccccc2)c1 (stereo unspecified)	1.1	-11.6	-2.6	-70.4	11.6
O=C(c1cccs1)c1no[n+]([O-])c1C(=O)c1cccs1	91.5*	-1.9	-91.3	14.1	1.9
CC1=C(C(N)=O)C(c2ccccn2)n2nc(SCc3ccccc3Cl)nc2N1 (stereo unspecified)	-9.6	27.6	7.7	-8.3	-27.6
Cc1ccc(C)c2[nH]c(=O)c(CCNC(=O)c3ccc(Br)o3)cc12	-9.3	-42.8	9.4	-11.2	42.8*
COc1ccc2cc3cc(C(=O)N4CCN(Cc5ccc6c(c5)OCO6)CC4)oc3nc2c1	25.9*	24.7	-27.0	-13.2	-24.7
O=C(Nc1ccc2c(c1)oc1ccccc12)N1CCOCC1	0.4	-17.0	-1.9	71.1*	17.0
SMILES	PTPN22 inh 2	NFkB transloc pot	LYP act	HUVEC tox IL1B	IL1B NFkB inh
CCCN1CCN(CCCNC(=O)CCNC(=O)Cn2ccc3ccccc3c2=O)CC1	-7.4	-9.3	8.4	11.5	9.3
COc1cccc(OCC(=O)NN=C2c3ccccc3-c3ccccc32)c1	13.7	15.8	-11.1	-13.3	-15.8
COc1cccc(CSc2nc3ccccc3cc2C=O)c1	-1.9	-43.0	-2.2	71.9*	43.0*
O=C(NCC1CCCO1)c1onc(CSc2ccc(Cl)cc2)c1C(=O)O (stereo unspecified)	-4.1	21.2	7.4	4.5	-21.2
CN1C(=O)CSC1=NC12CC3CC(CC(C3)C1)C2	1.3	40.0*	-1.4	2.8	-40.0
Cc1nc(Cl)c(C(=O)NC(=O)Nc2cccc(C(F)(F)F)c2)c(C)c1[N+](=O)[O-]	7.5	11.2	-7.0	-8.1	-11.2
Cc1ccc(OCCCC(=O)Nc2nncs2)cc1	7.8	2.9	-8.5	-1.1	-2.9
CN(C)c1ccc(CNC23CC4CC(CC(C4)C2)C3)cc1	-3.6	-3.3	7.4	-2.9	3.3
COc1ccc(C(=O)COC(=O)c2ccco2)cc1	-7.4	36.2	7.1	-23.8	-36.2
CC(C)C(=O)c1cc2c(cc1NC(=O)c1cccs1)OCCO2	9.9	-32.2	-6.1	-8.3	32.2*
CC(Nc1ccccc1)c1cc(Cl)ccc1O (stereo unspecified)	-12.8	-91.3	4.8	89.0*	91.3*
Cn1c(/C=N/n2cnnc2)nc2ccccc21	-3.7	-98.8	-0.9	85.1*	98.8*
COc1ccc(C(=O)N(Cc2ccccc2)Cc2cc3cc4c(cc3[nH]c2=O)OCCO4)cc1	5.1	-71.8	-1.0	-23.7	71.8*
COc1ccc(OC)c(S(=O)(=O)n2nnc3cc(Cl)ccc32)c1	-1.1	-0.8	1.2	23.3	0.8
CCCCNC(=O)C1CCN(c2nc(OC)nc(OC)n2)CC1	-6.1	6.3	6.6	-32.3	-6.3
CC(NC(=O)c1ccco1)c1cccc2ccccc12 (stereo unspecified)	-9.8	-97.9	6.7	77.9*	97.9*
COc1ccc(C2C3=C(CC(C)(C)CC3=O)Nc3c2c(=O)[nH]c(=O)n3Cc2ccccc2)cc1OC (stereo unspecified)	-6.2	8.9	1.8	4.5	-8.9
CCCCCCc1cc2cc(-c3nnc(-c4ccccc4OC)o3)c(=O)oc2cc1O	46.5*	-0.5	-45.9	-8.1	0.5
COc1cccc2c1nc(C)c1cc(C)oc12	-13.8	21.2	11.0	9.0	-21.2
CCOc1cccc(-c2nn3c(-c4cc(C)[nH]n4)nnc3s2)c1	-10.9	-8.4	8.8	-28.0	8.4
O=C(Nc1ccc(N2CCCC2)c(Cl)c1)c1ccc2c(c1)OCCO2	-13.9	-4.7	13.2	22.3	4.7
O=C(CCCOc1ccc(Cl)cc1)Nc1nncs1	-10.7	43.0*	7.2	-13.6	-43.0
CCCCCc1nc2c(C#N)c(-c3ccc(Cl)cc3)ccn2n1	8.3	-7.5	-3.2	-9.4	7.5
O=C(O)CC(c1cccc2ccccc12)n1cccc1 (stereo unspecified)	11.5	-13.8	-9.6	4.5	13.8
CCCSc1nc(C)c(-c2csc(C(C#N)=C3CCCC3)n2)cc1C#N	25.8*	-4.0	-26.6	10.2	4.0
CCNC(=S)NNC(=O)c1cccn(Cc2ccc(Cl)cc2)c1=O	42.4*	15.6	-41.0	0.2	-15.6
Nc1nnnn1/N=C/c1ccccc1C(F)(F)F	68.8*	0.4	-69.5	-10.9	-0.4
CCOC(=O)c1cn(-c2ccc(F)c(F)c2F)c2c(F)c(F)c(F)cc2c1=O	-2.4	5.8	5.5	5.4	-5.8

Compound activity: PubChem, Columbia University Molecular Screening Center
